Test results as given in the OligoGym collection.
Also: reference of the scale not given here.

Each sequence was assayed against EBP (assay: pooled miR-30 sensor sort-seq; sequence = guide strand). Conditions: shRNA.
For ATTAGGTACAAAGTTGTCCAGT, the sensor-assay potency score (higher = more potent) was -0.389. With ATGGTTTCCATGCACACTGTGA the sensor-assay potency score (higher = more potent) was -0.951. TCGTAGTAGAGAACGAACCAGC was tested, and the sensor-assay potency score (higher = more potent) was -1.05. In the case of TAAAACCAGAAGTAGAGAGGGT, the sensor-assay potency score (higher = more potent) is reported as 0.087. Sequence TTGTCCAGTCTTAGGTGCTGAG has a sensor-assay potency score (higher = more potent) of -1.23. TTCTCTTGTATCTGTGTTCTAA showed a sensor-assay potency score (higher = more potent) of -0.119. TTCGTAGTAGAGAACGAACCAG showed a sensor-assay potency score (higher = more potent) of -0.577. TTGGCATCCAGCGTGCTCTGGG showed a sensor-assay potency score (higher = more potent) of -0.0185. Sequence ACAAGCTGTAGAATGAAGCGGA has a sensor-assay potency score (higher = more potent) of 0.326. For ATGAAGACAAAGTAAAACCAGA, the sensor-assay potency score (higher = more potent) was -0.723. In the case of TTGGTCTCCAAGCAGGTCTTCG, the sensor-assay potency score (higher = more potent) is reported as -0.868. Sequence TTTTGTGGCCTTGGCATCCAGC has a sensor-assay potency score (higher = more potent) of -1.25.

Each sequence was assayed against ECH1 in the same assay as above. Conditions: shRNA.
In the case of TCGTCAGCCATCATCTTGCGGG, the sensor-assay potency score (higher = more potent) is reported as -0.729. Work on AAATCTTGTTGAAGCACTCTAC yielded a sensor-assay potency score (higher = more potent) of 0.264. In the case of TTGTCTGGGAACACCCGGCTGA, the sensor-assay potency score (higher = more potent) is reported as 0.142. TATCGAGTGATGATGTCACGGA was tested, and the sensor-assay potency score (higher = more potent) was -0.0973. TCAGCGTCTCTCGAAATCTTGT was tested, and the sensor-assay potency score (higher = more potent) was -0.622. Sequence TTTGTCTGGGAACACCCGGCTG has a sensor-assay potency score (higher = more potent) of -1.1. For TTGTTCTCAGTCGTGGCCTGGA, the sensor-assay potency score (higher = more potent) was -0.493. Work on TTGACCAGGCTCTGGTTCCCGA yielded a sensor-assay potency score (higher = more potent) of -0.944. For AAGGCTAATACTGAGTCCCGGG, the sensor-assay potency score (higher = more potent) was 0.193. Work on TCGAGTGATGATGTCACGGAGG yielded a sensor-assay potency score (higher = more potent) of -1.15. TGTCCATCAGGTCAATACCTGC gave a sensor-assay potency score (higher = more potent) of -1.4.
